# The entries come from a sample that favours the strongest signals as a whole.
# B1: CcfD (Bacteroides vulgatus), A6KYX8 (protein)
# chain: MKYKNYFKSIIYLALGAFTLGSCEDFLDRQEDEKLTFDKIWESRNTTQQYWLNAMSFLPNENGSLQGDTEPYLGASDECTIAYDRQYRWINFGTWNPSQVPYYKMDHYYKGIRECNIFLQNVYKCSDPLVTKDQLDEWYWQTRFARAYYYFLMMRDYGPVFLLGDDLLDFTASTEELYRPRNTWDQCVNYVVSEMTQCAESGVVLQQSDLPAAKWGLATVGTCHAVISRLLLYSARPLFNGNKLYSTVKNPDAPDFPELSGVKLFPELDNTKWQKAAEAAKKLIDNPCYELYRAGNDNPYEDYYGVTHETWNKELIWTDRYNGLFSWGVGTVPTGVAGTAYGAVGPTQALVDAYAMNTGWYPITGYEADGTPIVEPLSGYELASELEKSSWIYPSGGWSNKADFEIEAPNMYKDREPRFYVTVFFGGNQWLHGNSATSISFAKGGNGNKSHDYPKSGYLCNRFYDHKLNSSEGQWGNITFPVFRLGEIYLNFIEAVLECKKNGVALDPSYEALAMEKWADLRKRAGLDPITSIYGQVSTEELIQLCRKERQIELAFERHRYFDTRTWMIATQTDNGKMYGMNTSCPLDAGMKGTETPDGFWERTAFETRVFQNKHYLYPFSQRELDRNKLLTQNYGW
# Legend:
# Assay in all cases: glycan array binding signal (z-score within array); higher = stronger binding
# Conditions in all cases: glycan notation: IUPAC condensed, linker removed
# [1] = target: Fuc(a1-2)Gal(b1-4)Fuc(a1-3)]GlcNAc(b1-2)Man(a1-3)[Fuc(a1-2)Gal(b1-4)[Fuc(a1-3)]GlcNAc(b1-2)Man(a1-6)]Man(b1-4)GlcNAc(b1-4)GlcNAc
# Procedure, shortened: (§1)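 Negative Z-scores can be read as non-binding. The Z-score is calculated within each array and then averaged across arrays of one protein sequence at different concentrations or buffers and across linkers. Arrays, 3228 in all, were curated from the Consortium for Functional Glycomics database and kept only where the protein sequence was available.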
# [2] = target: Fuc(a1-2)Gal(b1-4)GlcNAc(b1-2)Man(a1-3)[Fuc(a1-2)Gal(b1-4)GlcNAc(b1-2)Man(a1-6)]Man(b1-4)GlcNAc(b1-4)GlcNAc
# Procedure, shortened: as §1
# [3] = target: Fuc(a1-2)Gal(b1-4)GlcNAc(b1-3)Gal(b1-4)GlcNAc(b1-2)Man(a1-3)[Fuc(a1-2)Gal(b1-4)GlcNAc(b1-3)Gal(b1-4)GlcNAc(b1-2)Man(a1-6)]Man(b1-4)GlcNAc(b1-4)GlcNAc
# Procedure, shortened: as §1
# [4] = target: Fuc(a1-2)Gal(b1-4)GlcNAc(b1-6)GalNAc
# Procedure, shortened: as §1
# [5] = target: Fuc(a1-2)Gal(b1-4)GlcNAc6S
# Procedure, shortened: as §1
# [6] = target: Fuc(a1-2)Gal(b1-4)[Fuc(a1-3)]GlcNAc(b1-3)GalNAc
# Procedure, shortened: as §1
# [7] = target: Fuc(a1-2)[Gal(a1-3)]Gal(b1-3)GlcNAc(b1-2)Man(a1-3)[Fuc(a1-2)[Gal(a1-3)]Gal(b1-3)GlcNAc(b1-2)Man(a1-6)]Man(b1-4)GlcNAc(b1-4)GlcNAc
# Procedure, shortened: as §1
# [8] = target: Fuc(a1-2)[Gal(a1-3)]Gal(b1-4)GlcNAc(b1-2)Man
# Procedure, shortened: as §1
# [9] = target: Fuc(a1-2)[GalNAc(a1-3)]Gal(b1-3)GlcNAc(b1-6)GalNAc
# Procedure, shortened: as §1
# [10] = target: Fuc(a1-2)[GalNAc(a1-3)]Gal(b1-4)GlcNAc(b1-2)Man(a1-3)[Fuc(a1-2)[GalNAc(a1-3)]Gal(b1-4)GlcNAc(b1-2)Man(a1-6)]Man(b1-4)GlcNAc(b1-4)GlcNAc
# Procedure, shortened: as §1
# [11] = target: Fuc(a1-2)[GalNAc(a1-3)]Gal(b1-4)GlcNAc(b1-3)[Fuc(a1-2)[GalNAc(a1-3)]Gal(b1-4)GlcNAc(b1-6)]GalNAc
# Procedure, shortened: as §1
# [12] = target: Fuc(a1-3)[Gal3S(b1-4)]Glc
# Procedure, shortened: as §1
# Gal(a1-3)Gal = target: Gal(a1-3)Gal
# Procedure, shortened: as §1
# [13] = target: Gal(a1-3)Gal(b1-4)[Fuc(a1-3)]GlcNAc
# Procedure, shortened: as §1
# [14] = target: Gal(b1-3)[Fuc(a1-4)]GlcNAc
# Procedure, shortened: as §1
# [15] = target: Gal(b1-4)GalNAc(b1-3)[Fuc(a1-2)]Gal(b1-4)GlcNAc
# Procedure, shortened: as §1
# [16] = target: Gal(b1-4)GlcNAc(b1-2)Man(a1-3)Man(b1-4)GlcNAc(b1-4)GlcNAc
# Procedure, shortened: as §1
# [17] = target: Gal(b1-4)GlcNAc(b1-2)[Gal(b1-4)GlcNAc(b1-4)]Man(a1-3)[GlcNAc(b1-4)][Gal(b1-4)GlcNAc(b1-2)[Gal(b1-4)GlcNAc(b1-6)]Man(a1-6)]Man(b1-4)GlcNAc(b1-4)GlcNAc
# Procedure, shortened: as §1
# [18] = target: Gal(b1-4)GlcNAc(b1-3)Gal(b1-3)GlcNAc
# Procedure, shortened: as §1
# [19] = target: Gal(b1-4)GlcNAc(b1-3)Gal(b1-4)GlcNAc(b1-3)Gal(b1-4)GlcNAc
# Procedure, shortened: as §1
# [20] = target: Gal(b1-4)GlcNAc(b1-3)Gal(b1-4)GlcNAc(b1-3)Gal(b1-4)GlcNAc(b1-3)Gal(b1-4)GlcNAc(b1-2)Man(a1-3)[Gal(b1-4)GlcNAc(b1-3)Gal(b1-4)GlcNAc(b1-3)Gal(b1-4)GlcNAc(b1-3)Gal(b1-4)GlcNAc(b1-2)Man(a1-6)]Man(b1-4)GlcNAc(b1-4)[Fuc(a1-6)]GlcNAc
# Procedure, shortened: as §1
# [21] = target: GalNAc(b1-4)GlcNAc(b1-2)Man
# Procedure, shortened: as §1
# GalNAc3S(b1-4)GlcNAc3S = target: GalNAc3S(b1-4)GlcNAc3S
# Procedure, shortened: as §1
# [22] = target: GlcNAc(b1-2)[GlcNAc(b1-6)]Man(a1-6)[GlcNAc(b1-2)Man(a1-3)]Man(b1-4)GlcNAc(b1-4)GlcNAc
# Procedure, shortened: as §1
# GlcNAc(b1-3)Gal(b1-4)Glc = target: GlcNAc(b1-3)Gal(b1-4)Glc
# Procedure, shortened: as §1
# [23] = target: GlcNAc(b1-3)Gal(b1-4)GlcNAc
# Procedure, shortened: as §1
# [24] = target: GlcNAc(b1-3)Gal(b1-4)GlcNAc(b1-2)[GlcNAc(b1-3)Gal(b1-4)GlcNAc(b1-6)]Man(a1-6)[GlcNAc(b1-3)Gal(b1-4)GlcNAc(b1-2)Man(a1-3)]Man(b1-4)GlcNAc(b1-4)GlcNAc
# Procedure, shortened: as §1
# GlcNAc(b1-3)GalNAc = target: GlcNAc(b1-3)GalNAc
# Procedure, shortened: as §1
# [25] = target: GlcNAc(b1-3)[GlcNAc(b1-4)][GlcNAc(b1-6)]GlcNAc
# Procedure, shortened: as §1
# [26] = target: Man(a1-3)[Man(a1-6)]Man(a1-6)[Man(a1-2)Man(a1-3)]Man(b1-4)GlcNAc(b1-4)GlcNAc
# Procedure, shortened: as §1
binder,measurement,setting,value
B1,glycan array binding signal (z-score),[1],2
same,glycan array binding signal (z-score),[2],4.7
same,glycan array binding signal (z-score),[3],4.15
same,glycan array binding signal (z-score),[4],0.552
same,glycan array binding signal (z-score),[5],1.84
same,glycan array binding signal (z-score),[6],0.374
same,glycan array binding signal (z-score),[7],3.23
same,glycan array binding signal (z-score),[8],-0.282
same,glycan array binding signal (z-score),[9],-0.82
same,glycan array binding signal (z-score),[10],4.4
same,glycan array binding signal (z-score),[11],0.323
same,glycan array binding signal (z-score),[12],-0.429
same,glycan array binding signal (z-score),Gal(a1-3)Gal,0.343
same,glycan array binding signal (z-score),[13],0.14
same,glycan array binding signal (z-score),[14],-0.269
same,glycan array binding signal (z-score),[15],-0.749
same,glycan array binding signal (z-score),[16],3
same,glycan array binding signal (z-score),[17],-0.683
same,glycan array binding signal (z-score),[18],-0.932
same,glycan array binding signal (z-score),[19],-1.02
same,glycan array binding signal (z-score),[20],0.003
same,glycan array binding signal (z-score),[21],-0.896
same,glycan array binding signal (z-score),GalNAc3S(b1-4)GlcNAc3S,-0.21
same,glycan array binding signal (z-score),[22],-0.663
same,glycan array binding signal (z-score),GlcNAc(b1-3)Gal(b1-4)Glc,-0.881
same,glycan array binding signal (z-score),[23],-1.04
same,glycan array binding signal (z-score),[24],3.38
same,glycan array binding signal (z-score),GlcNAc(b1-3)GalNAc,-0.332
same,glycan array binding signal (z-score),[25],2.41
same,glycan array binding signal (z-score),[26],-0.673
